Results taken from the supplement of paper PMC11732987, “Enantioselective OTUD7B fragment discovery through chemoproteomics screening and high-throughput optimisation” (Communications Chemistry, 2025).

Legend:
Experiment in all cases: log2 ratio of Biotin-Ahx-Ub-VS probe labelling (fragment/DMSO); higher = less target engagement (more negative = stronger competition), active = hit call of the paper (q ≤ 0.05, log2 ratio ≤ -1)
Conditions in all cases: compound concentration: 200 uM; treatment time: 3 h
USP34 = USP34 (UniProt Q70CQ2)
Sequence of USP34 (Q70CQ2 whole entry, the tested form may be a part): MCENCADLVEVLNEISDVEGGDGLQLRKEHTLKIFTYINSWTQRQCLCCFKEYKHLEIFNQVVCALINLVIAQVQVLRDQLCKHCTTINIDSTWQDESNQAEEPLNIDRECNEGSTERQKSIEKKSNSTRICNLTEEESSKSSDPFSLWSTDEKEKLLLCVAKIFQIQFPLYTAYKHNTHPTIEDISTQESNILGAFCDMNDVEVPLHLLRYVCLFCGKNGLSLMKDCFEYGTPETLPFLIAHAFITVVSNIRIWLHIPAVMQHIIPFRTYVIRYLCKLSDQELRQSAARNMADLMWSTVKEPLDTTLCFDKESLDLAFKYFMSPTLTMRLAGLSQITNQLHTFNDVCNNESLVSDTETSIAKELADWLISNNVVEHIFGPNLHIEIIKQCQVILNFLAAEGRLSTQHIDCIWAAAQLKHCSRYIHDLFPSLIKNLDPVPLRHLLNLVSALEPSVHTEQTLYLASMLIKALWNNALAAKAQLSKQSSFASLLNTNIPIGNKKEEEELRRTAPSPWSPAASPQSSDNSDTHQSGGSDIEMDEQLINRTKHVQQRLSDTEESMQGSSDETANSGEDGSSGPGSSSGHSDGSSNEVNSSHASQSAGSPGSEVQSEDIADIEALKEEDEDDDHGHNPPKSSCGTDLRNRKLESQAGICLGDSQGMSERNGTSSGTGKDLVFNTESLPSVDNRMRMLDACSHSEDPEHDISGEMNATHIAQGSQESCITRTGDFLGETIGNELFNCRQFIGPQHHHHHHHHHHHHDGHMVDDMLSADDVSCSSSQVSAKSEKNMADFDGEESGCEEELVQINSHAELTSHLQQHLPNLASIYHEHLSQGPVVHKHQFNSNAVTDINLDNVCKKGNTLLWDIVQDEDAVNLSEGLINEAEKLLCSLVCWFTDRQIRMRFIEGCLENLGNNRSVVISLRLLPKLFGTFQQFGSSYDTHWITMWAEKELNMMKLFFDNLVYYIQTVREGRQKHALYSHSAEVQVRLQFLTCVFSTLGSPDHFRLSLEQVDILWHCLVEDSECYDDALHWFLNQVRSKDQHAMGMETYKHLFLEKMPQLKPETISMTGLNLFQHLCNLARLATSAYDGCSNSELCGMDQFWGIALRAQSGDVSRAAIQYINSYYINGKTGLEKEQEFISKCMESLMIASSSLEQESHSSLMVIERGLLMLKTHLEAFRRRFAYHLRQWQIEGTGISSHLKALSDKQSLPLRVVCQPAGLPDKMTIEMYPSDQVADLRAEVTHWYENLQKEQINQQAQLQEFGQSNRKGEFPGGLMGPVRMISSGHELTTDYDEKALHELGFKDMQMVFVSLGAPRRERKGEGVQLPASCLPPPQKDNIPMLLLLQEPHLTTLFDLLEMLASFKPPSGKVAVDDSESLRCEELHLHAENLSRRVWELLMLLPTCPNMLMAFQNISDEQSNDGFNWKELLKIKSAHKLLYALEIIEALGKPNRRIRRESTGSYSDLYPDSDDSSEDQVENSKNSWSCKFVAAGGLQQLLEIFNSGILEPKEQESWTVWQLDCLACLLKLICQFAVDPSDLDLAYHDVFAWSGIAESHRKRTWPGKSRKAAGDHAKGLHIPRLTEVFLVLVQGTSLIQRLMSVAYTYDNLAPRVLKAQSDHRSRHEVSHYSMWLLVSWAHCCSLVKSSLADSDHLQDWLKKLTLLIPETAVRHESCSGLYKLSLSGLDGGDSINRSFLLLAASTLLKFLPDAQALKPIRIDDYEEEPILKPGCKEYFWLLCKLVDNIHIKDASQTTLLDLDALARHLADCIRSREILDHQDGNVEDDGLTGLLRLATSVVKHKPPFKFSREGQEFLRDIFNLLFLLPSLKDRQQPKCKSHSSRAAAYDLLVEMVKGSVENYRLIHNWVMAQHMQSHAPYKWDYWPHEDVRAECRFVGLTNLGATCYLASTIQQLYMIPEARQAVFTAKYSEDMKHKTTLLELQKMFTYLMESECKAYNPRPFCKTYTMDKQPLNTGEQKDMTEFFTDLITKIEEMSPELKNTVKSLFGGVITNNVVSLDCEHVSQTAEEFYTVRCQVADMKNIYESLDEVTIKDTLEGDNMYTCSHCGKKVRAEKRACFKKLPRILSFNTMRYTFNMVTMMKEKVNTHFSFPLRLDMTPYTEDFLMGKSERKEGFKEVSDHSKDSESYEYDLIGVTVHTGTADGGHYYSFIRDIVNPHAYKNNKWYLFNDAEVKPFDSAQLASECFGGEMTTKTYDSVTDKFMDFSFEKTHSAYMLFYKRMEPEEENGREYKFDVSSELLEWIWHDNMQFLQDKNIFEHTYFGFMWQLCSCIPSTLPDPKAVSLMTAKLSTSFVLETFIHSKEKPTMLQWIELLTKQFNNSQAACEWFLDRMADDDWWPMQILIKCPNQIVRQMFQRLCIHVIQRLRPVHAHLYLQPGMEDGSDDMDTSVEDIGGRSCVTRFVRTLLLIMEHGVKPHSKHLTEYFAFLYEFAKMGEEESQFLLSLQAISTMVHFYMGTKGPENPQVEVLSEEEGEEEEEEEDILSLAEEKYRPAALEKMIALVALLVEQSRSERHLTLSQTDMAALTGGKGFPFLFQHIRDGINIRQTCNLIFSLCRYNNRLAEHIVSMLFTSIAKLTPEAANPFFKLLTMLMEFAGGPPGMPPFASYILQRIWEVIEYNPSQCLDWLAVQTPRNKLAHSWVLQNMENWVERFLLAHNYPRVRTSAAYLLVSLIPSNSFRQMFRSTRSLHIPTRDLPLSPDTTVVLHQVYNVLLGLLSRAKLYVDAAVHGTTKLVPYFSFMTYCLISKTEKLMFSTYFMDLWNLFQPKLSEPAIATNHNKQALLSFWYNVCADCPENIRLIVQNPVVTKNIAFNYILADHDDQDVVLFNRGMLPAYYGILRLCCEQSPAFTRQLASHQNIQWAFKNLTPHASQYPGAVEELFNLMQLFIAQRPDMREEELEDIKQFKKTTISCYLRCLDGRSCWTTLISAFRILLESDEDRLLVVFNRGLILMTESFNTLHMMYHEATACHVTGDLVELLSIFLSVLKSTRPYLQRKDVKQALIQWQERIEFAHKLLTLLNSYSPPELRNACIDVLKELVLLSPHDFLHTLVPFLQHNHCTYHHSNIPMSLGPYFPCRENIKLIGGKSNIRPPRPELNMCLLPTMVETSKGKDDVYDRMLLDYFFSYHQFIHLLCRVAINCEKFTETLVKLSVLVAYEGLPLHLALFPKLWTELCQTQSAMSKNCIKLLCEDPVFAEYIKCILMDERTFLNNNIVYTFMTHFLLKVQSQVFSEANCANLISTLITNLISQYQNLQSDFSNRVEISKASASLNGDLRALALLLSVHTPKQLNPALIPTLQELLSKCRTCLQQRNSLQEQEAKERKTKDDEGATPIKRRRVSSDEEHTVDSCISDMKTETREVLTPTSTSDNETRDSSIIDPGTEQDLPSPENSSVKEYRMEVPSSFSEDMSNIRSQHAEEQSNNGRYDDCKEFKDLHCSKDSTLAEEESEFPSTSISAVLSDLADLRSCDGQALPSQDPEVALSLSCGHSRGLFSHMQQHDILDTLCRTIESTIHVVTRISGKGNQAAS
Outline: (§1)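 The table lists average log2 ratios of fragment over vehicle, from an unpaired t-test on global-median-normalised Spectronaut label-free quantities. Proteins with ≥2 unique peptides were used. Samples were HEK293T lysate (495 µg) treated in triplicate with fragment at 200 µM or vehicle for 3 h, then with Biotin-Ahx-Ub-VS (0.5 µM final) for 1 h, with labelled DUBs NeutrAvidin-enriched and run by diaPASEF LC-MS/MS.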

USP36 = biological target: T1, USP36 (UniProt Q9P275)
T1 sequence (whole entry): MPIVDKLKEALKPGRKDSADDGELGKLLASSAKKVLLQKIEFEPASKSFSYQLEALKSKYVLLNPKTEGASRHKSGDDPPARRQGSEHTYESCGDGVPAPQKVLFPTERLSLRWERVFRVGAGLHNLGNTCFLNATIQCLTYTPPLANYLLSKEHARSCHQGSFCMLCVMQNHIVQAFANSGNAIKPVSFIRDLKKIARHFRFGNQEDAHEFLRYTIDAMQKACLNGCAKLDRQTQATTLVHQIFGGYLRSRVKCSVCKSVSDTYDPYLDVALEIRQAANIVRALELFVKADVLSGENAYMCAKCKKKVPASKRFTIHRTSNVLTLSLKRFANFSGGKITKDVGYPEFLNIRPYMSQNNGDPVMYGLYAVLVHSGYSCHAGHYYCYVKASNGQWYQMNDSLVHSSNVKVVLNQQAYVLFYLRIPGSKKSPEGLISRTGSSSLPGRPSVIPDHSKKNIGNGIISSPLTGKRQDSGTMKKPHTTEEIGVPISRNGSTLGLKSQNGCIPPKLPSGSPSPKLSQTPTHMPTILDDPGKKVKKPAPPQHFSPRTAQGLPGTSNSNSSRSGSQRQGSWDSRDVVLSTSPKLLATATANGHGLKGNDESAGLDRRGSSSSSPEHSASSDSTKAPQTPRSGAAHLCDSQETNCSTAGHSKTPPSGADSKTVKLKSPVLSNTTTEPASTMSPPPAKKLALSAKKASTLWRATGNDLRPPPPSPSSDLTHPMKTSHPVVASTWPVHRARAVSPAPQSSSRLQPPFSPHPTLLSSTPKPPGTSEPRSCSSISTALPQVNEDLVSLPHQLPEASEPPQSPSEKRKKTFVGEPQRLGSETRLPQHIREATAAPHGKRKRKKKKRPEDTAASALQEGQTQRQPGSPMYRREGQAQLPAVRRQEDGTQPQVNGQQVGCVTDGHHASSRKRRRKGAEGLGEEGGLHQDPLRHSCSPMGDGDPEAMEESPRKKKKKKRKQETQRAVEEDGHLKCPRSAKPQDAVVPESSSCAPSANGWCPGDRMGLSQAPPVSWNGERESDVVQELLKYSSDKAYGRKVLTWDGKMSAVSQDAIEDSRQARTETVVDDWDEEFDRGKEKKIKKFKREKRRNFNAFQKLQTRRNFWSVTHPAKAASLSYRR
Outline: as §1

USP38 = biological target: T2, USP38 (UniProt Q8NB14)
T2 sequence (whole entry): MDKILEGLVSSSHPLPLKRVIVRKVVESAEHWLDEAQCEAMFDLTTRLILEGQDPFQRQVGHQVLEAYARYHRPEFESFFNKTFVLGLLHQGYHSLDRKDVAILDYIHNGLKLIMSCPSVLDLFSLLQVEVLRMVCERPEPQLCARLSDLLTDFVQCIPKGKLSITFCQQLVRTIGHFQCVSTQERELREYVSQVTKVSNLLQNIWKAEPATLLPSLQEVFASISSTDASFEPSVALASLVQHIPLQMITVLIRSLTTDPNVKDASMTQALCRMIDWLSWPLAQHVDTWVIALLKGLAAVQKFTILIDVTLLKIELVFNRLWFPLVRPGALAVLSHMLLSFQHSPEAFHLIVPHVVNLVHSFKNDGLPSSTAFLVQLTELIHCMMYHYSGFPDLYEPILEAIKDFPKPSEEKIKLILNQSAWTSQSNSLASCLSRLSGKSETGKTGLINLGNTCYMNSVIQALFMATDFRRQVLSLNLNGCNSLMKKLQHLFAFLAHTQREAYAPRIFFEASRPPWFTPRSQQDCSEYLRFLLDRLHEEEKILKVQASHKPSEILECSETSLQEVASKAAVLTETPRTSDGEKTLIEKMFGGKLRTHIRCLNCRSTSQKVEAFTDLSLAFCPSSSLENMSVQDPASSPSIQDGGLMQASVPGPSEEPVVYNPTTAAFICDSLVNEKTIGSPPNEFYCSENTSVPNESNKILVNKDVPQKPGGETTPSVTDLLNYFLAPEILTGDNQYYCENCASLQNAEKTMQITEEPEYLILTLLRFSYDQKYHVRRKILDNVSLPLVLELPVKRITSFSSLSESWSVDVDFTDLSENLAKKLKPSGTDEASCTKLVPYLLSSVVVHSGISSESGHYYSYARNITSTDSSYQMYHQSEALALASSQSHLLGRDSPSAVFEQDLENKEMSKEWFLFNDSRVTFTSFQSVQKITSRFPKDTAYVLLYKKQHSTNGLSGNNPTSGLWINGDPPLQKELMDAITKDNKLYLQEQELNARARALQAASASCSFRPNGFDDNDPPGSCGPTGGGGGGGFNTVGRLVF
Outline: as §1

USP39 = biological target: T3, USP39 (UniProt Q53GS9)
T3 sequence (whole entry): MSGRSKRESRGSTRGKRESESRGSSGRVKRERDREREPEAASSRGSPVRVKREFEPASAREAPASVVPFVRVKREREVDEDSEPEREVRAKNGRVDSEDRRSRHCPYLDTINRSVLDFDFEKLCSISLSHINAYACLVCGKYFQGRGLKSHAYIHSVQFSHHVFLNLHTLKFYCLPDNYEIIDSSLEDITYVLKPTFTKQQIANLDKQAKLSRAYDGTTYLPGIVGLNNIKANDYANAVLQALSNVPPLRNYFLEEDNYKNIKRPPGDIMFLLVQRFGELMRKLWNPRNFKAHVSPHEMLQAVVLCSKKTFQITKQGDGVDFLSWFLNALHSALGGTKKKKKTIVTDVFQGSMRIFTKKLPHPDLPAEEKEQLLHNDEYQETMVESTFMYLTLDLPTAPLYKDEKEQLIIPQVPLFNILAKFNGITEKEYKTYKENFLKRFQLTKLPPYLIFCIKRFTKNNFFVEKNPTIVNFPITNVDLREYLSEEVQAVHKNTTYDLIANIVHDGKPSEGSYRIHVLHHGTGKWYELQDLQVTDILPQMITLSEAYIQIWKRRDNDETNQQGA
Outline: as §1

USP4 = biological target: T4, USP4 (UniProt Q13107)
T4 sequence (whole entry): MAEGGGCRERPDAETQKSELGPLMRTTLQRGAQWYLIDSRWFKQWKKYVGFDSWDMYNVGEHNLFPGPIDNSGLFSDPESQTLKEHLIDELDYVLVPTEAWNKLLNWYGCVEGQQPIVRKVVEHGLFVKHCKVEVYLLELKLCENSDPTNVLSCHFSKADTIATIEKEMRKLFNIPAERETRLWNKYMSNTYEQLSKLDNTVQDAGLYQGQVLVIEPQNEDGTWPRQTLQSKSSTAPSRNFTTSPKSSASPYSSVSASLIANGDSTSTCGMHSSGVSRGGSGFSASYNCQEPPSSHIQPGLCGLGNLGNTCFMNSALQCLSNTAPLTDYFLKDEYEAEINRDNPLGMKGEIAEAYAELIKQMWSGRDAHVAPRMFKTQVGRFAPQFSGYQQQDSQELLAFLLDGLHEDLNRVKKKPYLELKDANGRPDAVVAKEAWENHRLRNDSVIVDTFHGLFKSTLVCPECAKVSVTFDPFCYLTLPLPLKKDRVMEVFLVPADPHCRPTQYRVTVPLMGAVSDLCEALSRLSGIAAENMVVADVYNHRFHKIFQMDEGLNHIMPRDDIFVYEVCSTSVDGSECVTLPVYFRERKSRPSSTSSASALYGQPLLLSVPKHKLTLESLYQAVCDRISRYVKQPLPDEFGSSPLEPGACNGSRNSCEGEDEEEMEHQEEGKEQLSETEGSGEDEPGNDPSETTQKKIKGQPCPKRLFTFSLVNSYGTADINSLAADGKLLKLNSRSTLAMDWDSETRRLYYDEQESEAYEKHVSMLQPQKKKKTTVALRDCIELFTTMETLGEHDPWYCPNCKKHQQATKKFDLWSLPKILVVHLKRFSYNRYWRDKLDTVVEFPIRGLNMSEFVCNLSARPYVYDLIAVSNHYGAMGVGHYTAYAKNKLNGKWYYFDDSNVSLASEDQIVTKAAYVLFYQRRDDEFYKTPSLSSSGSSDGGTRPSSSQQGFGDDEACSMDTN
Outline: as §1

Measured: log2 ratio of Biotin-Ahx-Ub-VS probe labelling

O=C(CCl)N1c2ccccc2NC(=O)C12CCCC2
inactive: USP34 -0.193 | USP36 0.111 | USP38 0.18 | USP39 0.678 | USP4 -0.0657
